# According to PubChem BioAssay (EPA / NIEHS):
# Activity calls are given as the source filed them. The calls were made as follows: active = hit-call score of the fitted dose curve at least 0.9, where 1 is the maximum; inactive = score below 0.9.
# Read-out: Glutathione S-Transferase (GSTA2), GSTA2 (gene 2939)
# Assay: LTEA_HepaRG_GSTA2: Life Technologies and Expression Analysis (LTEA) Assay for Glutathione S-Transferase (GSTA2) using HepaRG (AID 2283497)
# Conditions: mRNA level, 48 h; actives raise or lower the signal
# Protocol: LTEA_HepaRG is a cell based, multiplexed-readout assay that uses HepaRG, a human liver cell line, with measurements taken at 48 hours after chemical dosing on a 96-well plate.LTEA_HepaRG_GSTA2 is one of 102 assay component(s) measured in the LTEA HepaRG cell culture assay. It is a marker of Oxidative Stress.Data from the assay component LTEA_HepaRG_GSTA2 was analyzed into 1 endpoint. This assay endpoint, LTEA_HepaRG_GSTA2, was analyzed with bidirectional fitting relative to DMSO as the negative control and baseline of activity. Using a type of inducible reporter, measures of mRNA induction for gain or loss-of-signal activity can be used to understand regulation of transcription factor activity. To generalize the intended target to other relatable targets, this assay endpoint is annotated to the transferase intended target family, where the subfamily is alkyl and aryl transferase.
# A total of 1060 chemcials from the ToxCast library were tested in eight-point concentration-response experiments. Cell culture and cytotoxicity assays were conducted at Thermo Fisher Scientific's Custom Services facility (Madison, WI). A single lot of human HepaRG cells (Thermo Fisher Scientific, Frederick, MD) was used for the cell culture experiments. 96-well format collagen type I coated plates of human HepaRG cells were prepared using established methods. Briefly, cryopreserved HepaRG cells were thawed, plated at a density of approximately 100,000 cells/well in HepaRG Thaw, Plate, and General Purpose media (HPRG770, Thermo Fisher Scientific), and incubated for 48 hours. 0.5% DMSO was selected as vehicle control to balance the requisite need of DMSO in HepaRG cultures to maintain differentiation (for example, baseline metabolism, proportions of hepatocytes vs. cholangiocytes), while enabling further hepatic receptor pathway activation (for example, PXR and CAR) in response to chemical exposure. 48 hours after plating, the culture medium was replaced with HepaRG Serum-Free Incudtion Media. Cells were exposed to each test chemical in duplicate and maintained in CO2 incubators for another 48 hours. Chemical plates were thawed to room temperature and 200x concentrations of treatment groups were prepared. 8-point conentration-reponse curves were made with the highest exposure at 100 uM, followed by half-log dilutions, all in 0.5% DMSO. Each test plate contained variouse controls, induction positive controls (1mM phenobarbital), cytotoxicity positive controls ([…] aflatoxin B1), vehicle controls (0.5% DMSO), and total lysis controls (0.5% DMSO). Cell morphology images were taken using an Essen IncuCyte FLR automated microscope, with six 96-well plates imaged in about 24 minutes. Images were captured and exported and JPEG files. Spent culture media was transfered to black-well plates for the LDH assay, and remaining media was sorted at -80 C for later use. Cells were treated with RLT buffer and frozen until shipped for gene expression analysis. Total RNA was isolated from the cell suspension in 75 uL of Buffer RLT (Qiagen, Germantown, MD 20874) by Quintiles/Expression Analysis (Durham, NC) using a custom isolation procedure. Total RNA from each plate well was transferred to a preamplification plate. Fluidigm's 96.96 Dynamic ArrayTM (Fluidigm, Amsterdam, the Netherlands) technology was used for gene expression analyses by quantitative reverse transcription polymerase chain reaction (qRT-PCR, performed by Quintiles/Expression Analysis, Durham, NC)89. Standard TaqManTM Assays (Applied Biosystems/ThermoFisher Scientific, Foster City, CA) were used to assess the expression of 93 genes selected based on their selectivity and sensitivity to important hepatic receptors known to be modulated by environmental chemicals; importance in human hepatocyte functionality; and hepatotoxicity. […]
SMILES,AC50,outcome
COCC(C)N(C(=O)CCl)c1c(C)csc1C (stereo not given),25 µM (active),–
COP(=S)(OC)Oc1ccc([N+](=O)[O-])c(C)c1,–,inactive
COc1cc(OC)nc(NC(=O)NS(=O)(=O)c2ncccc2OCC(F)(F)F)n1,–,inactive
CCCN(CC)CC1COC2(CCC(C(C)(C)C)CC2)O1 (stereo not given),–,inactive
CS(=O)(=O)c1ccc(C(=O)C2C(=O)CCCC2=O)c([N+](=O)[O-])c1,–,inactive
CC1(C)C(C=C(Cl)Cl)C1C(=O)OC(C#N)c1cccc(Oc2ccccc2)c1 (stereo not given),–,inactive
CO/N=C(/C1=NOCCO1)c1ccccc1Oc1ncnc(Oc2ccccc2Cl)c1F,28.4 µM (active),–
CC(C)N1C(=O)c2ccccc2NS1(=O)=O,–,inactive
O=c1n(Cl)c(=O)n(Cl)c(=O)n1Cl,–,inactive
Cn1c(-c2ccccc2)cc(-c2ccccc2)[n+]1C,65.9 µM (active),–
CSC(=O)c1c(C(F)F)nc(C(F)(F)F)c(C(=O)SC)c1CC(C)C,88.2 µM (active),–
COC(=O)N(C(=O)N1CO[C@@]2(C(=O)OC)Cc3cc(Cl)ccc3C2=N1)c1ccc(OC(F)(F)F)cc1,51.3 µM (active),–
Cc1ccc(N=CN(C)C=Nc2ccc(C)cc2C)c(C)c1,–,inactive
Nc1c(Cl)c(Cl)nc(C(=O)O)c1Cl,–,inactive
CCOC(=O)C(C)OC(=O)c1cc(Oc2ccc(C(F)(F)F)cc2Cl)ccc1[N+](=O)[O-] (stereo not given),84.3 µM (active),–
COc1cc(Cl)c(OC)cc1Cl,–,inactive
C=C(C)CN(CC)c1c([N+](=O)[O-])cc(C(F)(F)F)cc1[N+](=O)[O-],–,inactive
N#CN=C1SCCN1Cc1ccc(Cl)nc1,–,inactive
COCC(=O)N(c1c(C)cccc1C)C(C)C(=O)OC (stereo not given),–,inactive
C=CCOC(=O)C(C)(C)OC(=O)c1cc(-n2c(=O)cc(C(F)(F)F)n(C)c2=O)ccc1Cl,–,inactive

SMILES,AC50,outcome
CCCCC(O)(Cn1cncn1)c1ccc(Cl)cc1Cl (stereo not given),73.2 µM (active),–
CCNP(=S)(OC)O/C(C)=C/C(=O)OC(C)C (stereo not given),–,inactive
Clc1nc(Cl)nc(Nc2ccccc2Cl)n1,–,inactive
COc1ccc(-c2ccccc2)cc1NNC(=O)OC(C)C,–,inactive
CC1(C)CCC(=Cc2ccc(Cl)cc2)C1(O)Cn1cncn1 (stereo not given),–,inactive
O=P(O)(O)CCCl,–,inactive
Cc1cnc(C2=NC(C)(C(C)C)C(=O)N2)c(C(=O)O)c1 (stereo not given),–,inactive
CCOP(=O)(OCC)Oc1nc(Cl)c(Cl)cc1Cl,75.5 µM (active),–
Nc1cnn(-c2ccccc2)c(=O)c1Cl,–,inactive
Cc1c(COC(=O)[C@@H]2[C@H](/C=C(\Cl)C(F)(F)F)C2(C)C)cccc1-c1ccccc1,–,inactive
CC(C)C1(C)N=C(c2ncccc2C(=O)O)NC1=O (stereo not given),–,inactive
CCOP(=S)(OCC)Oc1nc(Cl)n(C(C)C)n1,–,inactive
OC(c1ccc(Cl)cc1)(c1ccc(Cl)cc1)C(Cl)(Cl)Cl,77.3 µM (active),–
CC(C)N1C(=O)N(c2ccccc2)CSC1=NC(C)(C)C,82.3 µM (active),–
CNC(=O)N(C)c1nnc(C(C)(C)C)s1,–,inactive
Cc1cc(C)nc(Nc2ccccc2)n1,–,inactive
N#Cc1c[nH]cc1-c1cccc2c1OC(F)(F)O2,85.6 µM (active),–
Nc1c(Cl)c(F)nc(OCC(=O)O)c1Cl,–,inactive
Clc1cccc(C(Cl)(Cl)Cl)n1,–,inactive
CCSC(=O)N1CCCCCC1,–,inactive
